{
  "source": "PubChem BioAssay",
  "note": "Records with an inconclusive call do not appear. Active and inactive are the calls of the source.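 The calls were made as follows, unless noted: active = inhibition over a set limit, the all-compound mean plus 3 SD, in both replicate runs; inconclusive = over that limit in just one replicate run; inactive = at or under that limit in both runs.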",
  "data": [
    {"assay": "viability of PTEN-null HCT116 cells – cell-based, HCT116 clonal line, CellTiter-Glo, pilot screen (AID 824;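 active = viability at or below 27.92% in each of two runs, the all-compound median minus 4 SD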;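 also: 0% = 20 µM Hyamine control and 100% = vehicle cell control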)", "details": "HCT116 PTEN-deleted viability, 60 h, at 10 µM, active compounds read low", "values": [
      {"smiles": "CCCCC(=O)NCCc1cc2c(C)ccc(C)c2[nH]c1=O", "viability": "106% (inactive)"},
      {"smiles": "CN1CCN(C2=C(Cl)C(=O)N(c3cccc(Cl)c3)C2=O)CC1", "viability": "104% (inactive)"},
      {"smiles": "Cc1ccc(Cn2c(=O)c3ccccc3n3c(CCC(=O)O)nnc23)cc1", "viability": "98.7% (inactive)"},
      {"smiles": "COc1cc(/C=N/n2cnnc2)ccc1OCC(=O)N1CCOCC1", "viability": "98.9% (inactive)"},
      {"smiles": "CCC(C)C(=O)Nc1nc2c(s1)C(=O)CC(C)(C)C2", "note": "(stereo not given)", "viability": "97.5% (inactive)"},
      {"smiles": "O=C(C(Cc1ccccc1)n1cccc1)N1CCCCCC1", "note": "(stereo not given)", "viability": "88% (inactive)"},
      {"smiles": "Cc1ccc(NC(=O)c2cc(-c3ccc(C)o3)nc3ccccc23)nc1", "viability": "84.2% (inactive)"},
      {"smiles": "Cc1cccc(-n2ncc3c(NCCCn4ccnc4)ncnc32)c1", "viability": "99.5% (inactive)"},
      {"smiles": "Cc1ccc(CNC(=O)C2CCCN(S(=O)(=O)c3cnc[nH]3)C2)cc1", "note": "(stereo not given)", "viability": "102% (inactive)"},
      {"smiles": "CCCN1CCN(CCCNC(=O)Cn2ncc3c4ccccc4n(C)c3c2=O)CC1", "viability": "95.8% (inactive)"},
      {"smiles": "CN(C)c1cc(NC(=O)CN2CCOCC2)c2ccccc2n1", "viability": "99.4% (inactive)"},
      {"smiles": "CN(C)S(=O)(=O)c1ccc2c(c1)c(=O)c(C(=O)NCCCN1CCCCCC1)cn2C", "viability": "99.5% (inactive)"},
      {"smiles": "CC(C)c1ccc(C(O)c2cnc(C(C)C)n2C)cc1", "note": "(stereo not given)", "viability": "91% (inactive)"},
      {"smiles": "CCN(CC)C(=O)c1ccc(CS(=O)(=O)c2ccc(OC)cc2)o1", "viability": "95.3% (inactive)"},
      {"smiles": "COc1ccc2c(c1)CCc1cc(C(=O)N3CCN(c4ccc(N5CCOCC5)nn4)CC3)sc1-2", "viability": "59% (inactive)"},
      {"smiles": "COc1ccc(-c2[nH]c(-c3cccc(OC)c3)nc2SCC(=O)NCc2ccco2)cc1", "viability": "90.3% (inactive)"},
      {"smiles": "CCSc1nnc(N2C(=O)CC(c3ccsc3)C3=C2CC(C)(C)CC3=O)s1", "note": "(stereo not given)", "viability": "94.9% (inactive)"},
      {"smiles": "CC1=C(C(=O)Nc2cccnc2)C(c2ccc(C(C)C)cc2)n2ncnc2N1", "note": "(stereo not given)", "viability": "102% (inactive)"},
      {"smiles": "CCCCN=CC1=C(O)C(C(=O)OC)C(C)(C)CC1=O", "note": "(stereo not given)", "viability": "93.9% (inactive)"},
      {"smiles": "O=C1c2ccccc2C(Nc2cccnc2)N1Cc1ccccc1Cl", "note": "(stereo not given)", "viability": "99.2% (inactive)"},
      {"smiles": "CC(=O)NC(CCS(C)(=O)=O)C(=O)Nc1cccc(C)c1", "note": "(stereo not given)", "viability": "100% (inactive)"},
      {"smiles": "Cc1ccc(N2CCN(S(=O)(=O)N(C)C)CC2)c(C)c1", "viability": "88.1% (inactive)"},
      {"smiles": "CCOc1ccc(NC(=O)CCN2CCN(c3ccccc3)CC2)cc1", "viability": "80.4% (inactive)"},
      {"smiles": "CCOC(=O)C1=C(C)Nc2nnnn2C1c1ccc(OC)c(Br)c1", "note": "(stereo not given)", "viability": "90.7% (inactive)"},
      {"smiles": "CC(C)c1nnc(NC(=O)Cc2cccs2)s1", "viability": "94.8% (inactive)"},
      {"smiles": "Cc1ccnc(NC(=O)C2CCC(CNc3c(N4CCCC4)c(=O)c3=O)CC2)c1", "note": "(stereo not given)", "viability": "71.6% (inactive)"},
      {"smiles": "CCN(CCCNS(=O)(=O)c1ccc2c(c1)oc(=O)n2C)c1cccc(C)c1", "viability": "89.5% (inactive)"},
      {"smiles": "O=C(NCC1CCCO1)C1CCN(S(=O)(=O)c2cccc3cccnc23)CC1", "note": "(stereo not given)", "viability": "93.7% (inactive)"},
      {"smiles": "CCn1c(C(=O)N2CCC(C(=O)N3CCN(c4ccccn4)CC3)CC2)cc2sccc21", "viability": "78.2% (inactive)"},
      {"smiles": "O=C(O)COc1ccc(S(=O)(=O)NCCc2ccccc2)cc1", "viability": "96.2% (inactive)"},
      {"smiles": "CCOC(=O)N1CCN(C(=O)c2ccc(CS(=O)(=O)c3c(Cl)cccc3Cl)o2)CC1", "viability": "100% (inactive)"},
      {"smiles": "CNC(=O)c1ccsc1NC(=O)c1ccccc1", "viability": "95.2% (inactive)"},
      {"smiles": "CSc1nc2ccccc2c(=O)n1N", "viability": "103% (inactive)"},
      {"smiles": "CCN1CCN(C(c2cccs2)C(C)NC(=O)c2ccccc2)CC1", "note": "(stereo not given)", "viability": "105% (inactive)"},
      {"smiles": "CC(Sc1nc(-c2ccccc2)cc(C(F)(F)F)n1)C(=O)N1CCCC1", "note": "(stereo not given)", "viability": "84% (inactive)"},
      {"smiles": "CCOc1cccc(-c2nnc3n2N=C(c2cc(OC)ccc2OC)CS3)c1", "viability": "21.2% (active)"},
      {"smiles": "COc1cc(NC(=O)C2CCCN2S(=O)(=O)c2cccc3cccnc23)cc(OC)c1OC", "note": "(stereo not given)", "viability": "79.4% (inactive)"},
      {"smiles": "CCOC(=O)c1ccc(-n2c(C)nc3c(cnn3-c3ccccc3C)c2=O)cc1", "viability": "91% (inactive)"},
      {"smiles": "O=C(Nc1c(C(=O)NCc2ccco2)cnn1-c1ccccc1)c1ccc(F)cc1", "viability": "96.8% (inactive)"},
      {"smiles": "O=C(NCCC1=CCCCC1)C1CCN(S(=O)(=O)c2cccc3cccnc23)CC1", "viability": "91.6% (inactive)"}
    ]},
    {"assay": "RAM pathway blockade in budding yeast – dse1pr::URA3 reporter, 5-FOA selection, pilot screen (AID 869);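 also: 0% = DMSO wells with no growth and 100% = 10 µM 1-NA-PP1 with full growth; RAM network block rescues cells from 5-FOA so hits raise OD615 growth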", "details": "S. cerevisiae dse1pr::URA3 5-FOA growth, OD615, 2 d; at 10 µM; active compounds read high; strain carries analog-sensitive mutant Cbk1 kinase", "values": [
      {"smiles": "CCCCC(=O)NCCc1cc2c(C)ccc(C)c2[nH]c1=O", "inhibition": "1.61% (inactive)"},
      {"smiles": "CN1CCN(C2=C(Cl)C(=O)N(c3cccc(Cl)c3)C2=O)CC1", "inhibition": "0.75% (inactive)"},
      {"smiles": "Cc1ccc(Cn2c(=O)c3ccccc3n3c(CCC(=O)O)nnc23)cc1", "inhibition": "2.29% (inactive)"},
      {"smiles": "COc1cc(/C=N/n2cnnc2)ccc1OCC(=O)N1CCOCC1", "inhibition": "2.55% (inactive)"},
      {"smiles": "CCC(C)C(=O)Nc1nc2c(s1)C(=O)CC(C)(C)C2", "note": "(stereo not given)", "inhibition": "2.1% (inactive)"},
      {"smiles": "O=C(C(Cc1ccccc1)n1cccc1)N1CCCCCC1", "note": "(stereo not given)", "inhibition": "1.68% (inactive)"},
      {"smiles": "Cc1ccc(NC(=O)c2cc(-c3ccc(C)o3)nc3ccccc23)nc1", "inhibition": "1.21% (inactive)"},
      {"smiles": "Cc1cccc(-n2ncc3c(NCCCn4ccnc4)ncnc32)c1", "inhibition": "1.1% (inactive)"},
      {"smiles": "Cc1ccc(CNC(=O)C2CCCN(S(=O)(=O)c3cnc[nH]3)C2)cc1", "note": "(stereo not given)", "inhibition": "0.415% (inactive)"},
      {"smiles": "CCCN1CCN(CCCNC(=O)Cn2ncc3c4ccccc4n(C)c3c2=O)CC1", "inhibition": "1.89% (inactive)"},
      {"smiles": "CN(C)c1cc(NC(=O)CN2CCOCC2)c2ccccc2n1", "inhibition": "-0.365% (inactive)"},
      {"smiles": "CN(C)S(=O)(=O)c1ccc2c(c1)c(=O)c(C(=O)NCCCN1CCCCCC1)cn2C", "inhibition": "0.785% (inactive)"},
      {"smiles": "CC(C)c1ccc(C(O)c2cnc(C(C)C)n2C)cc1", "note": "(stereo not given)", "inhibition": "0.355% (inactive)"},
      {"smiles": "CCN(CC)C(=O)c1ccc(CS(=O)(=O)c2ccc(OC)cc2)o1", "inhibition": "1.96% (inactive)"},
      {"smiles": "COc1ccc2c(c1)CCc1cc(C(=O)N3CCN(c4ccc(N5CCOCC5)nn4)CC3)sc1-2", "inhibition": "0.905% (inactive)"},
      {"smiles": "COc1ccc(-c2[nH]c(-c3cccc(OC)c3)nc2SCC(=O)NCc2ccco2)cc1", "inhibition": "1.09% (inactive)"},
      {"smiles": "CCSc1nnc(N2C(=O)CC(c3ccsc3)C3=C2CC(C)(C)CC3=O)s1", "note": "(stereo not given)", "inhibition": "0.195% (inactive)"},
      {"smiles": "CC1=C(C(=O)Nc2cccnc2)C(c2ccc(C(C)C)cc2)n2ncnc2N1", "note": "(stereo not given)", "inhibition": "0.44% (inactive)"},
      {"smiles": "CCCCN=CC1=C(O)C(C(=O)OC)C(C)(C)CC1=O", "note": "(stereo not given)", "inhibition": "0.72% (inactive)"},
      {"smiles": "O=C1c2ccccc2C(Nc2cccnc2)N1Cc1ccccc1Cl", "note": "(stereo not given)", "inhibition": "0.17% (inactive)"},
      {"smiles": "CC(=O)NC(CCS(C)(=O)=O)C(=O)Nc1cccc(C)c1", "note": "(stereo not given)", "inhibition": "1.04% (inactive)"},
      {"smiles": "Cc1ccc(N2CCN(S(=O)(=O)N(C)C)CC2)c(C)c1", "inhibition": "2.69% (inactive)"},
      {"smiles": "CCOc1ccc(NC(=O)CCN2CCN(c3ccccc3)CC2)cc1", "inhibition": "0.545% (inactive)"},
      {"smiles": "CCOC(=O)C1=C(C)Nc2nnnn2C1c1ccc(OC)c(Br)c1", "note": "(stereo not given)", "inhibition": "3.05% (inactive)"},
      {"smiles": "CC(C)c1nnc(NC(=O)Cc2cccs2)s1", "inhibition": "2.64% (inactive)"},
      {"smiles": "Cc1ccnc(NC(=O)C2CCC(CNc3c(N4CCCC4)c(=O)c3=O)CC2)c1", "note": "(stereo not given)", "inhibition": "0.595% (inactive)"},
      {"smiles": "CCN(CCCNS(=O)(=O)c1ccc2c(c1)oc(=O)n2C)c1cccc(C)c1", "inhibition": "0.695% (inactive)"},
      {"smiles": "O=C(NCC1CCCO1)C1CCN(S(=O)(=O)c2cccc3cccnc23)CC1", "note": "(stereo not given)", "inhibition": "1.76% (inactive)"},
      {"smiles": "CCn1c(C(=O)N2CCC(C(=O)N3CCN(c4ccccn4)CC3)CC2)cc2sccc21", "inhibition": "0.93% (inactive)"},
      {"smiles": "O=C(O)COc1ccc(S(=O)(=O)NCCc2ccccc2)cc1", "inhibition": "1.84% (inactive)"},
      {"smiles": "CCOC(=O)N1CCN(C(=O)c2ccc(CS(=O)(=O)c3c(Cl)cccc3Cl)o2)CC1", "inhibition": "0.365% (inactive)"},
      {"smiles": "CNC(=O)c1ccsc1NC(=O)c1ccccc1", "inhibition": "1.97% (inactive)"},
      {"smiles": "CSc1nc2ccccc2c(=O)n1N", "inhibition": "1.75% (inactive)"},
      {"smiles": "CCN1CCN(C(c2cccs2)C(C)NC(=O)c2ccccc2)CC1", "note": "(stereo not given)", "inhibition": "-0.445% (inactive)"},
      {"smiles": "CC(Sc1nc(-c2ccccc2)cc(C(F)(F)F)n1)C(=O)N1CCCC1", "note": "(stereo not given)", "inhibition": "0.895% (inactive)"},
      {"smiles": "CCOc1cccc(-c2nnc3n2N=C(c2cc(OC)ccc2OC)CS3)c1", "inhibition": "1.96% (inactive)"},
      {"smiles": "COc1cc(NC(=O)C2CCCN2S(=O)(=O)c2cccc3cccnc23)cc(OC)c1OC", "note": "(stereo not given)", "inhibition": "0.905% (inactive)"},
      {"smiles": "CCOC(=O)c1ccc(-n2c(C)nc3c(cnn3-c3ccccc3C)c2=O)cc1", "inhibition": "1.17% (inactive)"},
      {"smiles": "O=C(Nc1c(C(=O)NCc2ccco2)cnn1-c1ccccc1)c1ccc(F)cc1", "inhibition": "-0.12% (inactive)"},
      {"smiles": "O=C(NCCC1=CCCCC1)C1CCN(S(=O)(=O)c2cccc3cccnc23)CC1", "inhibition": "0.885% (inactive)"}
    ]}
  ]
}
